Experimental data as given in PubChem BioAssay (NCATS).
Results filed as inconclusive are left out. Calls of active or inactive are those of the source. Unless noted, calls come from the whole dose curve; as a rule, active = well fitted inhibition curve with a large enough effect; inconclusive = small, poorly fitted or top-dose-only effect, or effect the other way; inactive = flat fitted curve, though single readings scatter.

Experiments:
[1] = qHTS for Inhibitors of Plasmodium falciparum (GB4) proliferation (AID 504315); note: nearly all actives have a fitted effect of over 50% in size
How it was run: (§1)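 Parasite growth measured as SYBR Green DNA fluorescence (ex 485, em 535 nm) after overnight lysis following 72 h culture at 37 °C, 0.3% parasitemia, 2.5% hematocrit. Values normalized against DMSO and 0.29 uM artemisinin controls, with plate-stack correction.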

[2] = qHTS for Inhibitors of Plasmodium falciparum (CP250) proliferation (AID 504320)
How it was run: as §1

[3] = molecular target: Atrial natriuretic peptide receptor 1 (Homo sapiens) (UniProt P16066); assay: Natriuretic polypeptide receptor (hNpr1) antagonism - Pilot CMLD screen (AID 1347052; calls by dose curve;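 note: HEK293 cells with hNpr1 stimulated by hNppA peptide at 0.1 nM; cGMP level read as GloSensor luciferase luminescence after agonist stimulation; series mostly up to about 9.2 µM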)

Measured: Potency

Atrial natriuretic peptide receptor 1 (Homo sapiens), sequence (P16066 whole entry, looked up): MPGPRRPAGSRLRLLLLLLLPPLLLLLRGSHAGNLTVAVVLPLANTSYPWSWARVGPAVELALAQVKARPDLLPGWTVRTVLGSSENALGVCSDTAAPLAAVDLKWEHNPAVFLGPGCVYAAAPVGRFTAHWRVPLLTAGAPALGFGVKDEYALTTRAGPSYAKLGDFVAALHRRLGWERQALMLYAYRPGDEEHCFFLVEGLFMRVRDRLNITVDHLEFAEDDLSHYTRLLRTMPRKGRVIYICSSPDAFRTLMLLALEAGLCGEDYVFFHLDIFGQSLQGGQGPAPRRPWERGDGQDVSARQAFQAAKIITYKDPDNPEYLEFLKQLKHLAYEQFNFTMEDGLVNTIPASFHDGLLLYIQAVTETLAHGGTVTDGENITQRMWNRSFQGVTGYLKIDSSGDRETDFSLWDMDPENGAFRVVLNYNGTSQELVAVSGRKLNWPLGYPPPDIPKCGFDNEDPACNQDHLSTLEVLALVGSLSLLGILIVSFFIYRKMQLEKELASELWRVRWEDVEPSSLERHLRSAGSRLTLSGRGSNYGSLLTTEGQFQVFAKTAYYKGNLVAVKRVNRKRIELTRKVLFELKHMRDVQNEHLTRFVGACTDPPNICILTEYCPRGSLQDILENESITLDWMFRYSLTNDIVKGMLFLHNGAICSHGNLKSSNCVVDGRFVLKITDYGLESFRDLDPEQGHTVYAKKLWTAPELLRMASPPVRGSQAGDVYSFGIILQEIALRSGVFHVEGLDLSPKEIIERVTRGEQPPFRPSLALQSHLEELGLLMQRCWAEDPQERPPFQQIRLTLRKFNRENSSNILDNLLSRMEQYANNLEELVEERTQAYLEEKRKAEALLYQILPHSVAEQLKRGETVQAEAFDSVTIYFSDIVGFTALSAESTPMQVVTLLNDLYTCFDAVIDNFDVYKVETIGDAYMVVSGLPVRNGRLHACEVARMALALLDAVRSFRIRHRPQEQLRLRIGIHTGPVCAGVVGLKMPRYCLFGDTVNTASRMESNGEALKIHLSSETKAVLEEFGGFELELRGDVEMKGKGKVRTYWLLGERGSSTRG

C#CCCCON=C1C[C@@H](O)[C@H](O)[C@H]2[C@@H]3C(=O)N(Cc4ccc5c(c4)OCO5)C(=O)[C@@H]3CC[C@@H]12
inactive: [1] | [2] | [3]

COc1ccc2c(c1)O[C@@H](c1cccc(C(F)(F)F)c1)[C@H](OC(=O)Nc1cc(OC)c(OC)c(OC)c1)C2=O
inactive: [1] | [2] | [3]

O=C1[C@@H]2[C@H]3[C@H](O)[C@H](O)CC(=NOC[C@@H](O)COCc4ccco4)[C@@H]3CC[C@H]2C(=O)N1Cc1ccccc1
inactive: [1] | [2] | [3]

COc1ccc2c(c1)CO[C@H]([C@H](O)CO)[C@H]2C=Cc1ccccc1
inactive: [1] | [2] | [3]

C=C(C)C[C@@]1(c2ccccc2)Oc2ccccc2C2=NCCN=C21
inactive: [1] | [2] | [3]

COc1cc(CCN2C(=O)NC(c3cccc(C(F)(F)F)c3)C(C(C)=O)=C2C)cc(OC)c1OC (stereo not given)
inactive: [1] | [2] | [3]

CC12C=C(C=Cc3ccc(F)cc3)C(C)(C1)C(c1ccc(F)cc1)CC2=O (stereo not given)
inactive: [1] | [2] | [3]

CC(C)=CCCC(C)=CC=CC1=CC2(C)CC1(C)C(C=C(C)CCC=C(C)C)CC2=O (stereo not given)
inactive: [1] | [2] | [3]

COC(=O)C1=C(C(=O)OC)[C@@H]2N(C)c3ccc(OC)cc3[C@@]23C[C@@H](C(=O)OC)N(C(=O)N2CCNC2=O)C3=N1
inactive: [1] | [2] | [3]

CC(C)=CCCC(C)=CCN1C(=O)[C@@]2(CC(C)=C[C@@H](COCc3ccccc3)O2)c2ccccc21
inactive: [1] | [2] | [3]

C[C@H]1C=CCC(=O)NCc2cccc(c2)CNC(=O)N[C@@H]1c1ccccc1
inactive: [1] | [2] | [3]

CC1=C[C@@H](COCc2ccccc2)O[C@@]2(C1)C(=O)Nc1cccc(Br)c12
inactive: [1] | [2] | [3]

COc1ccc([C@]23Cc4cc(OC)c(OC)cc4[C@H](O2)C2=C(CC(C)(C)CC2=O)O3)cc1
inactive: [1] | [2] | [3]

CC12C=C(C=CCCc3ccco3)C(C)(C1)[C@H](CCc1ccco1)CC2=O (stereo not given in full)
inactive: [1] | [2] | [3]

COC(=O)CC=C[C@@H](C)[C@@H](C=NOC[C@H]1O[C@H](c2ccccc2)C=C[C@H]1Oc1ccc(OC)cc1)N[S+](=O)([O-])c1ccc(C)cc1
inactive: [1] | [2] | [3]

C=CC1=C2C=C(C3CC3)N(c3ccc(OC)cc3)C=C2C(=O)C(C)(OC(=O)c2ccco2)C1=O (stereo not given)
inactive: [1] | [2] | [3]

COC1=C[C@@H](C(=O)N[C@H]2CCCC[C@H]2NC(C)=O)[C@]2(C)Cc3ccccc3[C@H]2CC1=O
inactive: [1] | [2] | [3]

O=C1[C@H]2[C@@H]3[C@@H](O)[C@H](O)CC(=NOCc4ccccc4)[C@@H]3CC[C@H]2C(=O)N1Cc1ccc2c(c1)OCO2
inactive: [1] | [2] | [3]

Cc1cc2c(nc1C)CCCCN2C[C@H](C)ON=C1[C@H]2CCn3c(=O)n(-c4ccccc4)c(=O)n3[C@@H]2[C@H](O)[C@@H]2O[C@H]12
inactive: [1] | [2] | [3]

CC=Cc1cc2ccccc2c2c(C(=O)OC)c(C(=O)OC)c(C(=O)OC(C)(C)C)n12
inactive: [1] | [2] | [3]

COC(=O)[C@@H]1CC23C(=NC(c4ccc([N+](=O)[O-])cc4)=C(C(F)(F)F)[C@@H]2N(C)c2ccccc23)N1C(C)=O (stereo not given in full)
inactive: [1] | [2] | [3]

COc1ccc([C@]23Cc4c(ccc5ccccc45)[C@H](O2)C2=C(CCCC2=O)O3)cc1
inactive: [1] | [2] | [3]

COC(=O)C1=C(C(=O)OC)[C@@H]2Nc3ccccc3[C@@]23C[C@@H](C(=O)OC)N(C(=O)N2CCNC2=O)C3=N1
inactive: [1] | [2] | [3]

COc1ccc2c3c(c(=O)oc2c1)[C@H]1O[C@](c2ccsc2)(Cc2cc(C#N)ccc21)O3
inactive: [1] | [2] | [3]

CC1=CC[C@@H](C)O[C@@]2(C1)C(=O)N(Cc1ccc(F)cc1)c1ccccc12
inactive: [1] | [2] | [3]

CCCC[C@]12Cc3cc(C#N)ccc3[C@H](O1)c1c(cc(C)n(-c3ccccc3)c1=O)O2
inactive: [1] | [2] | [3]

CCc1cc2c(nc1CC)CCN(CCC(C)=NO[C@@H]1O[C@H](COC(C)=O)[C@@H](OC(C)=O)[C@H](OC(C)=O)[C@@H]1OC(C)=O)C2
inactive: [1] | [2] | [3]

C#CCCOC(=O)N1C2=NC3=C(C(=O)N(Cc4ccc5c(c4)OCO5)C3=O)C3N(C)c4ccccc4[C@]23C[C@H]1CO (stereo not given in full)
inactive: [1] | [2] | [3]

C=C(C(=O)C(C)(C)O)C(O)c1ccc([N+](=O)[O-])cc1 (stereo not given)
inactive: [1] | [2] | [3]

C#CCOCC#CC[C@@]1(C(=O)OC)C=C[C@@H](C)[C@H](c2ccccc2Br)N1C(=O)C(F)(F)F
inactive: [1] | [2] | [3]
